# Data taken from PubChem BioAssay (NCATS).
# A number with no mark means an inactive call. Records with an inconclusive call do not appear. The source made the active and inactive calls. The call rests on the fitted dose curve; in most records, active means well fitted inhibition curve with a large enough effect; inconclusive means small, poorly fitted or top-dose-only effect; inactive means no such curve, though single readings can be large or run the other way.
# Assay: qHTS assay for measurement of the activity of small molecule inhibitors on Zika virus induced Caspase-3 activity in human astrocytoma cells (AID 1224859);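 on activity change, negative = inhibition: plate controls were ZIKV-infected untreated cells for no effect and uninfected cells for full effect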
# Conditions: SNB-19 ZIKV-induced caspase-3/7, luminescence, 6 h; series mostly up to 45.7 µM; activity change, negative = inhibition: at the top concentration
# Procedure, shortened: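 In SNB-19 cells plated at 250 cells/well and grown 16-20 h, compounds were applied 1 h before ZIKV (2 FFU/cell). Six hours later caspase-3/7 luminescence was recorded.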
# Potency means the concentration at half of the fitted maximal effect.
SMILES,"activity change, negative = inhibition",Potency
O=C(Nc1cc(Cl)cc2c1[nH]c1cnccc12)c1cccnc1,46.2%,
COc1cc(N2CCC(N3CCN(C)CC3)CC2)ccc1Nc1ncnc(Nc2ccccc2S(=O)(=O)C(C)C)n1,12.9%,
Cc1c(NC(=O)c2ccc(C(C)(C)C)cc2)cccc1-c1cn(C)c(=O)c(Nc2ccc(C(=O)N3CCOCC3)cc2)n1,,11.8 µM (active)
O=C(NCc1ccccc1)c1csc(Nc2ccncn2)n1,22.7%,
COc1cc(N2CCC(N3CCN(C)CC3)CC2)ccc1Nc1ncc(Cl)c(Nc2ccccc2S(=O)(=O)C(C)C)n1,96.9%,
COC(=O)N[C@H](C(=O)N1CCC[C@@H]1c1ncc(-c2ccc(-c3ccc(-c4cnc([C@@H]5CCCN5C(=O)[C@@H](NC(=O)OC)C(C)C)[nH]4)cc3)cc2)[nH]1)C(C)C,74.3%,
COc1ccc2cccc(CCNC(C)=O)c2c1,-7.04%,
COC(=O)C1=CO[C@@H](O)[C@@H]2C(CO)=CC[C@@H]12,20.6%,
Nc1ncnc2ccccc12,35.7%,
Nc1ncnc2c1ncn2[C@@H]1O[C@H](CO)C[C@@H]1O,-13.1%,
CN(C)CCC=C1c2ccccc2COc2ccc(CC(=O)O)cc21,-3.19%,
CN[C@@H](C)C(=O)N[C@H]1CN(C(=O)CC(C)C)CC[C@H]2CC[C@@H](C(=O)NC(c3ccccc3)c3ccccc3)N2C1=O,26.7%,
COc1cc(O)c2c(c1)C(=O)c1cc(C)cc(O)c1C2=O,2.24% [at 20.5 µM],
NC1=N[C@@]2(c3cc(NC(=O)c4ccc(F)cn4)ccc3F)COC[C@@H]2CS1,20.8%,
COc1cc2ncnc(-n3nc(-c4ccccn4)nc3N)c2cc1OC,23.4%,
O=C(Nc1c(Cl)cncc1Cl)c1ccc(OC(F)F)c(OCC2CC2)c1,19%,
C=C1C(=O)OC2C=C(C)CCC=C(C)CCC12 (centres undefined),38.1%,
CC=CC(=O)N(CC)c1ccccc1C,11.6%,

SMILES,"activity change, negative = inhibition",Potency
NS(=O)(=O)c1ccc(NC2=CC(=O)c3ccccc3C2=O)cc1,23.8%,
CCC(=O)O[C@]1(C(=O)CO)CC[C@H]2[C@@H]3CCC4=CC(=O)CC[C@]4(C)[C@@H]3CC[C@@]21C,-7.15%,
CC(C)(C)C(=O)Oc1ccc2c(c1)nc(NC(=O)c1cccc([N+](=O)[O-])c1)n2CCCO,0.868%,
CNC(=O)c1ccc2cc(C3(O)CCn4cncc43)ccc2c1 (centres undefined),15%,
CCCCCCCCCCCC1=C(O)C(=O)C=C(O)C1=O,59.8%,
CN(C)Cc1ccc(-c2nc3cccc4c3n2CCNC4=O)cc1,-13.6%,
CC1(C)S[C@H]2[C@H](NC(=O)[C@@H](N)c3ccc(O)cc3)C(=O)N2[C@@H]1C(=O)O,-9.06%,
O=C(OCC#CCSc1nnc(-c2cccc3ccccc23)o1)c1cc2ccccc2s1,-10.2%,
CC[C@H]1OC(=O)[C@H](C)[C@@H](O[C@H]2C[C@@](C)(OC)[C@@H](O)[C@H](C)O2)[C@H](C)[C@@H](O[C@@H]2O[C@H](C)C[C@H](N(C)C)[C@@H]2O)[C@](C)(O)C[C@@H](C)CN(C)[C@H](C)[C@@H](O)[C@]1(C)O,-11.2%,
CC[C@H]1OC(=O)[C@H](C)C(=O)[C@H](C)[C@@H](O[C@H]2O[C@H](C)C[C@H](N(C)C)[C@@H]2O)[C@](C)(OC)C[C@@H](C)C(=O)[C@H](C)[C@H]2N(CCCCn3cnc(-c4cccnc4)c3)C(=O)O[C@]12C,26.3%,
O=c1ccn([C@@H]2O[C@H](CO)[C@H](O)[C@H]2O)c(=O)[nH]1,-4.49%,
CC(C)C(C)C=CC(C)C1CCC2C3=CC=C4CC(O)CCC4(C)C3CCC21C (centres undefined),-11.2%,
O=C(NC1CCOCC1)c1ccc(-c2cc(-c3cn[nH]c3-c3ccccn3)ccn2)cc1,-5.42%,
CN(C[C@@H]1COCCO1)S(=O)(=O)Nc1ccc2ccc3ncc(-c4cnn(C)c4)cc3c(=O)c2c1,6.83%,
COc1cccc([C@@H](C)NCCCc2ccccc2Cl)c1,11.2%,
O=c1cc(N2CCOCC2)oc2c(-c3cccc4c3sc3ccccc34)cccc12,8.69%,
CN(C)C1CCN(C(=O)c2ccc(NC(=O)Nc3nc(N4CCOCC4)nc(N4CCOCC4)n3)cc2)CC1,92.7%,
CC(=O)OC1C(C)OC(Oc2c(-c3ccc(O)cc3)oc3cc(O)cc(O)c3c2=O)C(O)C1OC(C)=O (centres undefined),1.75%,

# Assay: qHTS Screen of the MIPE 4.0 Collection Against Ewings Sarcoma (TC71) (AID 1259253); further: nearly all actives have a fitted effect of over 40% in size;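 on viability (% of DMSO): 100% = DMSO-treated cells and 0% = medium-only wells without cells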
# Conditions: TC71 Ewing sarcoma viability, CellTiter-Glo, 48 h; series mostly up to 45.8 µM; viability (% of DMSO): at the top concentration
# Procedure, shortened: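 Dose series incubated 48 h with cells in RPMI plus 5% FBS, glutamine and penicillin/streptomycin; cell viability then quantified via CellTiter-Glo.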
SMILES,Potency,viability (% of DMSO)
O=C(Nc1cc(Cl)cc2c1[nH]c1cnccc12)c1cccnc1,23.5 µM (active),
COc1cc(N2CCC(N3CCN(C)CC3)CC2)ccc1Nc1ncc(Cl)c(Nc2ccccc2S(=O)(=O)C(C)C)n1,,36.1%
COc1cc(O)c2c(c1)C(=O)c1cc(C)cc(O)c1C2=O,,115% [at 23.2 µM]
COc1cc2ncnc(-n3nc(-c4ccccn4)nc3N)c2cc1OC,18.7 µM (active),
CC(C)(C)C(=O)Oc1ccc2c(c1)nc(NC(=O)c1cccc([N+](=O)[O-])c1)n2CCCO,,104%
CN(C)Cc1ccc(-c2nc3cccc4c3n2CCNC4=O)cc1,18.7 µM (active),
O=c1cc(N2CCOCC2)oc2c(-c3cccc4c3sc3ccccc34)cccc12,10.5 µM (active),
CN(C)C1CCN(C(=O)c2ccc(NC(=O)Nc3nc(N4CCOCC4)nc(N4CCOCC4)n3)cc2)CC1,0.0743 µM (active),
